Assay results as given in PubChem BioAssay (NCATS).
Results filed as inconclusive are left out. Unmarked numbers belong to inactive results. Active and inactive are the calls of the source. Calls come from the whole dose curve; as a rule, active = well fitted inhibition curve with a large enough effect; inconclusive = small, poorly fitted or top-dose-only effect; inactive = flat fitted curve, though single readings scatter. Residues, ends and D or L forms follow the SMILES beside them. *: point of attachment. Cbz = O=C(OCc1ccccc1)*

Tested on: NIH3T3
Test: Cytotoxic Profiling of Annotated Libraries Using Quantitative High-Throughput Screening (AID 1296008); note: nearly all actives have a fitted effect of over 60% in size
Conditions: Five cell lines viability, CellTiter-Glo ATP luminescence, 48-72 h; max response: hits give low values
Outline: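 Cells exposed to compounds for 48 or 72 hr at 37 degrees Celsius. Viability read as ATP-coupled luminescence with CellTiter-Glo after 10 min at room temperature.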
% is set by controls: 0 for no effect and ±100 for the full control effect; potency is the fitted concentration of half-maximal effect.

**Q.** COc1cc(C(=O)NC2CCN(C)CC2)ccc1Nc1ncc2c(n1)N(C1CCCC1)CCC(=O)N2C(C)C was tested. Which Potency did it give?
**A.** 1.32 µM (active)

**Q.** For Nc1nc2c(c(=O)[nH]1)N(C=O)[C@H](CNc1ccc(C(=O)N[C@@H](CCC(=O)O)C(=O)O)cc1)CN2, which outcome is on record?
**A.** inactive

**Q.** For O=C(O)C[C@H](O)C[C@H](O)C=Cc1c(C2CC2)nc2ccccc2c1-c1ccc(F)cc1, which Potency is on record?
**A.** 20.9 µM (active)

**Q.** How did the Potency turn out when CC(C)C[C@@H](C=O)NC(=O)[C@H](CC(C)C)NC(=O)[C@H](CC(C)C)NC(=O)OCc1ccccc1 (Cbz-Leu-Leu-Leu-aldehyde) was run?
**A.** 2.96 µM (active)

**Q.** With COC(=O)C=CC(=O)OC as the compound, how does the max response read?
**A.** -0.0603%

**Q.** How did the outcome turn out when CC(C)(C)[C@H](NC(=O)c1ccc(N)c(Cl)c1)C(=O)N1CCC[C@@H]1C(=O)N[C@H](C#N)CC(=O)O was run?
**A.** inactive

**Q.** CCC(C=C[C@@H]1OC(=O)C=C[C@H]1C)=C[C@H](C)CC=CC(C)=C[C@@H](C)C(=O)[C@@H](C)[C@H](O)[C@@H](C)CC(C)=CC(=O)O was tested. Which Potency did it give?
**A.** 0.124 µM (active)

**Q.** With CC[C@H]1OC(=O)[C@H](C)[C@@H](O[C@H]2C[C@@](C)(OC)[C@@H](O)[C@H](C)O2)[C@H](C)[C@@H](O[C@@H]2O[C@@H](C)C[C@H](N(C)C)[C@@H]2O)[C@](C)(O)C[C@@H](C)C(=O)[C@H](C)[C@@H](O)[C@]1(C)O as the compound, how does the outcome read?
**A.** inactive

**Q.** How did the outcome turn out when COc1cc(C[C@@H](CO)[C@H](CO)Cc2ccc(O)c(OC)c2)ccc1O was run?
**A.** inactive

**Q.** How did the max response turn out when CN1C(C(=O)Nc2ccccn2)=C(O)c2sc(Cl)cc2S1(=O)=O was run?
**A.** -1.3%

**Q.** For Oc1cc2c(cc1O)C1c3ccc(O)c(O)c3OCC1(O)C2 (centres undefined), which outcome is on record?
**A.** inactive

**Q.** How did the Potency turn out when CNC(=O)Nc1ccc(-c2nc(N3CC4CCC(C3)O4)c3cnn(C4CCC5(CC4)OCCO5)c3n2)cc1 was run?
**A.** 0.0526 µM (active)

**Q.** For C=CC(=O)Nc1cccc(Nc2nc(NC3CCC(N(C)C)CC3)nc3c2ncn3C(C)C)c1 (centres undefined), which Potency is on record?
**A.** 14.8 µM (active)

**Q.** With CC(=O)O[C@]1(C(C)=O)CC[C@H]2[C@@H]3C=C(C)C4=CC(=O)CC[C@]4(C)[C@@H]3CC[C@@]21C as the compound, how does the max response read?
**A.** 4.47%

**Q.** How did the Potency turn out when CC1=C(C(=O)Nc2cc3cn[nH]c3cc2F)C(c2ccc(Cl)cc2F)N=C(c2ccnc(Cl)c2)N1 (centres undefined) was run?
**A.** 11.8 µM (active)

**Q.** Which max response does the source give for C[C@@H](NCc1cc2ccccc2[nH]1)c1cccc2ccccc12 here?
**A.** 2.38%

**Q.** How did the max response turn out when CC(=O)O[C@H]1C[C@@H]2CC[C@H]3[C@H]4C[C@H]([N+]5(C)CCCCC5)[C@@H](OC(C)=O)[C@@]4(C)CC[C@@H]3[C@@]2(C)C[C@H]1[N+]1(C)CCCCC1 was run?
**A.** -1.21%

**Q.** With C=CC[C@@H]1C=C(C)C[C@H](C)C[C@H](OC)[C@H]2O[C@@](O)(C(=O)C(=O)N3CCCC[C@H]3C(=O)O[C@H](C(C)=C[C@@H]3CC[C@H](O)[C@H](OC)C3)[C@@H](C)[C@@H](O)CC1=O)[C@@H](C)C[C@@H]2OC as the compound, how does the outcome read?
**A.** inactive

**Q.** With C[C@@H]1C(=O)O[C@H]2CC34[C@H]5C[C@@H](C(C)(C)C)C36[C@H](OC(=O)[C@@H]6O)O[C@@]4(C(=O)O5)[C@]21O (some centres undefined) as the compound, how does the outcome read?
**A.** inactive

**Q.** CN(CC(=O)N(Cc1ccc(C2CCCCC2)cc1)c1ccc(C(=O)O)c(O)c1)S(=O)(=O)c1c(F)c(F)c(F)c(F)c1F was tested. Which outcome did it give?
**A.** inactive

**Q.** For COc1cc(C)c(C=CC(C)=CC=CC(C)=CC(=O)O)c(C)c1C, which max response is on record?
**A.** -4.41%

**Q.** For CC(=O)N1CCN(c2ccc(OCc3nn(C)c(C)c3-c3cccc4c(CCCOc5cccc6ccccc56)c(C(=O)O)n(Cc5cccnc5)c34)cc2)CC1, which max response is on record?
**A.** -8.89%

**Q.** How did the outcome turn out when CC(=O)C1=C(O)C=C2Oc3c(C(C)=O)c(O)c(C)c(O)c3C2(C)C1=O (centres undefined) was run?
**A.** inactive

**Q.** With C=Cc1c(C)c2cc3nc(cc4[nH]c(cc5nc(cc1[nH]2)C(C)=C5CCC(=O)O)c(CCC(=O)OC)c4C)[C@@]1(C)C3=CC=C(C(=O)OC)[C@H]1C(=O)OC as the compound, how does the max response read?
**A.** 4.13%

**Q.** How did the max response turn out when NC[C@H]1O[C@H](O[C@H]2[C@@H](O)[C@@H](O[C@H]3O[C@H](CO)[C@@H](O)[C@H](N)[C@@H]3O)[C@H](N)C[C@@H]2N)[C@H](N)C[C@H]1O was run?
**A.** -1.89%

**Q.** For O=C1NC(=O)[C@@H](c2cn3c4c(cccc24)CCC3)[C@H]1c1c[nH]c2ccccc12, which Potency is on record?
**A.** 2.09 µM (active)

**Q.** With C[C@H](NC(=O)Cc1cc(F)cc(F)c1)C(=O)N[C@H](C(=O)OC(C)(C)C)c1ccccc1 as the compound, how does the max response read?
**A.** -8.45%

**Q.** With C[N+]1(C)[C@@H]2C[C@@H](OC(=O)C(O)(c3cccs3)c3cccs3)C[C@H]1[C@@H]1O[C@@H]12 as the compound, how does the max response read?
**A.** -6.05%

**Q.** For OCC(O)C(O)C(O)CO (centres undefined), which max response is on record?
**A.** 2.68%

**Q.** How did the max response turn out when C=C1C[C@@]2(O)O[C@@]3(C[C@H]2C(C)C)[C@H](C)CC[C@H]13 was run?
**A.** 2.78%

**Q.** Cc1cnc(Nc2ccc(N3CCN(C)CC3)cc2)nc1Nc1cccc(S(=O)(=O)NC(C)(C)C)c1 was tested. Which Potency did it give?
**A.** 4.18 µM (active)

**Q.** O=C(c1ccc(F)cc1)N1CCC[C@H](c2nc(-c3ccc(F)cc3)no2)C1 was tested. Which outcome did it give?
**A.** inactive

**Q.** O=C(O)[C@H](CC(=O)N1C[C@@H]2CCCC[C@H]2C1)Cc1ccccc1 was tested. Which outcome did it give?
**A.** inactive

**Q.** For COc1ccc([C@@H]2CNC(=O)C2)cc1OC1CCCC1, which outcome is on record?
**A.** inactive
